Rows were chosen to be rich in hits. Some 10% of all compounds tested hit in one or more screens of this group.
BAZ2B block: BAZ2B (human) inhibition; AlphaScreen BAZ2B-H3K14Ac peptide displacement; Potency, µM (top dose mostly 114 µM), for inactives: top-dose activity change, negative = inhibition, most hits filed as inhibitors; actives 4.4% (n = 360,000); also: % is scaled to controls: 0 for no effect and ±100 for the full control effect; nearly all actives have a fitted effect of over 60% in size
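AlphaScreen displacement of biotin-H3(5-23)K14Ac peptide (50 nM final) from BAZ2B (50 nM final) in PBS pH 7.4, 0.01% Tween-20; complex preformed 30 min RT, then compounds (top 110 uM) 30 min RT, beads 20 min dark.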
HP1b chromo inh: blocks HP1-beta chromodomain binding to methylated histone tails | P83916 | AlphaScreen HP1-beta / biotin-H3K9me3 peptide binding | AID 540317 | Potency, µM (highest dose often 114 µM), for the others: top-dose activity change, negative = inhibition, hits mostly inhibitors | actives 0.56% (n = 390,000); also: nearly all actives have a fitted effect of over 70% in size
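AlphaScreen: HP1-beta (50 nM) preformed 30 min with biotin-H3(1-18)K9me3 peptide (50 nM) in PBS pH 7.4, 0.01% Tween-20. Compound added for 30 min at RT, then streptavidin donor/nickel chelate acceptor beads (10 ug/mL) for 30 min.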
GLS inhibitor: blocks human kidney-isoform glutaminase activity; AID 624170; actives 0.21% (n = 410,000); GLS enzymatic activity, qHTS titration; Potency, µM (highest dose often 45.5 µM), inactives show top-dose activity change, negative = inhibition, hits mostly inhibitors; O94925; also: % is scaled to controls: 0 for no effect and ±100 for the full control effect
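Read-out is an Amplex red fluorescence increase coupled through glutamate oxidase and HRP, measured before and after 30 min room-temperature incubation. hKGA is in 45 mM KH2PO4 (pH 8.2) with 0.02% Tween-20; glutamine added as 1mM solution.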
L3MBTL1 block: L3MBTL1 (human) inhibition; Potency, µM (titrated, usually from 57.1 µM), inactives show top-dose activity, negative = inhibition, most hits filed as inhibitors; actives 0.66% (n = 230,000); Q9Y468; AID 485360; AlphaScreen L3MBTL1–H3K9me1 peptide binding; also: % is scaled to controls: 0 for no effect and ±100 for the full control effect; nearly all actives have a fitted effect of over 60% in size
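L3MBTL1 (50 nM) pre-complexed 30 min with biotinylated H3(1-15)K9me1 peptide (75 nM), then compounds added for 30 min at room temperature; AlphaScreen streptavidin donor/nickel chelate acceptor beads (10 ug/mL final) read after 30 min dark incubation.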
JMJD2A Tudor: JMJD2A Tudor domain (human) inhibition; Potency, µM (titrated, usually from 114 µM), for inactives: top-dose activity change, negative = inhibition, hits mostly inhibitors; O75164; actives 4.4% (n = 390,000); AlphaScreen JMJD2A-Tudor / H3K4me3 peptide binding; AID 504339; also: % is scaled to controls: 0 for no effect and ±100 for the full control effect; nearly all actives have a fitted effect of over 50% in size
G9a inh: blocks human histone lysine methyltransferase G9a | Q96KQ7 | G9a H3K9 monomethylation, AlphaScreen, 2 h | Potency, µM (highest dose often 102 µM), without a hit: top-dose activity, negative = inhibition, usual class: inhibitors | actives 8.8% (n = 350,000); also: % is scaled to controls: 0 for no effect and ±100 for the full control effect; nearly all actives have a fitted effect of over 75% in size
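Methyltransferase reactions run at room temperature for 2 h (20 nM enzyme, 500 nM biotin-H3K9 peptide, 20 uM SAM) after a 15 min compound preincubation; product detected by AlphaScreen beads and anti-H3K9me1 antibody.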
* hit, by the source's call; [ ] = remark or other dose. Calls follow the shape of the dose curve; as a rule, active = well fitted curve in the direction sought with a large enough effect; inconclusive = small, poorly fitted or top-dose-only effect, or another doubt; inactive = no such curve, though single readings can be large; an effect the other way counts as inactive or inconclusive. Potency is read from the fitted curve at half-maximal effect.

What do the screens show for `O=C(O)CCNC(=O)/C(=C\c1ccco1)NC(=O)c1ccco1`?
BAZ2B block: 0%; HP1b chromo inh: 34%; GLS inhibitor: 0%; L3MBTL1 block: inconclusive; JMJD2A Tudor: -13%; G9a inh: 22µM*

What do the screens show for `O=C(C1=C(O)C(=O)N(Cc2ccccc2)C1c1ccncc1)c1ccco1` (stereo not given)?
BAZ2B block: 3%; HP1b chromo inh: 16%; GLS inhibitor: 8%; L3MBTL1 block: -3%; JMJD2A Tudor: inconclusive; G9a inh: 40µM*

What do the screens show for `O=C(CCS(=O)(=O)c1ccc2c(c1)NC(=O)CS2)NCCc1ccc(Cl)cc1`?
BAZ2B block: -18%; HP1b chromo inh: 13%; GLS inhibitor: 3%; JMJD2A Tudor: 16µM*; G9a inh: 10%

Results for CCOc1ccccc1C(=O)Nc1cc2c(cc1N1CCCC1)n(CC)c(=O)n2CC ?
BAZ2B block: 18µM*; HP1b chromo inh: -24%[57 µM]; GLS inhibitor: 15%; JMJD2A Tudor: 50µM*; G9a inh: 45µM*

Results for CC(=O)C1=C(O)C(=O)N(Cc2ccccc2)C1c1cccs1 (stereo not given) ?
BAZ2B block: inconclusive; HP1b chromo inh: -5%; GLS inhibitor: 14%; L3MBTL1 block: -3%; JMJD2A Tudor: -21%; G9a inh: 45µM*

What do the screens show for `CCCn1cc(SCC(=O)NCc2ccco2)c2ccccc21`?
BAZ2B block: inconclusive; HP1b chromo inh: 15%; GLS inhibitor: -8%; L3MBTL1 block: -10%; JMJD2A Tudor: -31%; G9a inh: 40µM*

What do the screens show for `CCSc1ncc(Cl)c(C(=O)Nc2nnc(CC)s2)n1`?
BAZ2B block: -9%; HP1b chromo inh: 42%; GLS inhibitor: -1%; JMJD2A Tudor: -20%; G9a inh: inconclusive

How did O=C1CN=C(Nc2ccccc2)N1Cc1cccs1 do in these assays?
BAZ2B block: 3%[57.1 µM]; HP1b chromo inh: 42%; GLS inhibitor: -2%; L3MBTL1 block: 9%; JMJD2A Tudor: -10%; G9a inh: 79µM*

What do the screens show for `CC(=O)c1cccc(NC(=S)NC(=O)c2cccc(Cl)c2)c1`?
BAZ2B block: -4%; HP1b chromo inh: -7%; GLS inhibitor: 14%; L3MBTL1 block: -5%; JMJD2A Tudor: -24%; G9a inh: 5%

What do the screens show for `O=C(CSc1nc2ccccc2n1CC(=O)N1CCOCC1)N1CCCC1`?
BAZ2B block: -1%; HP1b chromo inh: 18%; GLS inhibitor: -3%; L3MBTL1 block: 9%; JMJD2A Tudor: -15%[57.1 µM]; G9a inh: -47%[59 µM]

How did O=C(O)c1ccccc1-c1ccccc1C(=O)Nc1ccccc1 do in these assays?
BAZ2B block: -3%; HP1b chromo inh: 15%; GLS inhibitor: inconclusive; L3MBTL1 block: 4%; JMJD2A Tudor: -8%; G9a inh: -3%[12.7 µM]

What do the screens show for `COc1ccccc1NC(=S)NCc1ccc(S(N)(=O)=O)cc1`?
BAZ2B block: 7%; HP1b chromo inh: 17%; GLS inhibitor: 4%; L3MBTL1 block: 7%; JMJD2A Tudor: 0%; G9a inh: inconclusive

What do the screens show for `CC1=C([N+](=O)[O-])C(c2cccc(Br)c2)C2=C(N1)c1ccccc1C2=O` (stereo not given)?
BAZ2B block: 14µM*; HP1b chromo inh: inconclusive; GLS inhibitor: 6%; JMJD2A Tudor: 16µM*; G9a inh: -21%[2.33 µM]

Results for Cc1cccc(N2C(=O)C=CC2=O)c1 ?
HP1b chromo inh: inconclusive; GLS inhibitor: 8%; JMJD2A Tudor: 20µM*

How did COC(=O)c1c(-c2ccc(C)cc2)csc1NC(=S)NC(=O)c1cc(OC)cc(OC)c1 do in these assays?
BAZ2B block: inconclusive; HP1b chromo inh: 18%; GLS inhibitor: 15%; L3MBTL1 block: -15%; JMJD2A Tudor: 0%; G9a inh: 25µM*

How did O=S(=O)(O)NC1CCCCC1 do in these assays?
GLS inhibitor: -2%; G9a inh: -17%[12.7 µM]

High-throughput results deposited in PubChem by National Center for Advancing Translational Sciences (NCATS).
